# Assay results reported in PubChem BioAssay AID624351 (Southern Research Specialized Biocontainment Screening …, 2012).
# In all, about 2,400 compounds went through this assay and about 1,400 (58%) were called active.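 Rule for the calls: active = inhibition of 30% or more at any tested dose; inconclusive = primary hits over the limit that were never retested; inactive = the rest.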 So high a share suggests a set chosen from earlier hits. Some of the results follow.
# Assay: ADP Hunter readout inhibition without MgcRacGAP – biochemical, coupled enzyme counter-screen, artefact control for MgcRacGAP inhibitor project, dose response (AID 624351);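 note: signal is the ADP detection kit reading of free GDP without any GAP enzyme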
# Settings: fluorescence, no MgcRacGAP; series mostly up to 80 µM
row,Compound,IC50
1,CC1=CC(c2ccccc2)NC(=S)N1 (stereo not given),inactive
2,O=C(Nc1ccc(O)cc1)c1cccc(Oc2ccc([N+](=O)[O-])cc2)c1,48.2 µM (active)
3,O=C1/C(=C\c2ccc([N+](=O)[O-])cc2)CS(=O)(=O)C/C1=C/c1ccc([N+](=O)[O-])cc1,inactive
4,CCOc1cc(/C=N\NC(=O)c2c(C)nc3ccccn23)ccc1O,83.5 µM (active)
5,O=C(N/N=C/c1ccc(O)cc1)c1csc2c1CCCC2,40.6 µM (active)
6,Cc1ccc(/C=C2/C(=O)c3ccc(C(=O)O)cc3C2=O)o1,inactive
7,COc1ccc2c(c1)-c1nc(/N=C/c3c(O)ccc4ccccc34)sc1CC2,62.7 µM (active)
8,N#CC1=C(S)N(c2ccc(F)cc2)C(c2cccs2)NC1=O (stereo not given),inactive
9,Cc1ccc(C(C)C)c(OCCCCN2CCNCC2)c1,inactive
10,COC(=O)C1CCN(C(=O)COC(=O)/C=C/c2ccc(O)c(OC)c2)CC1,44 µM (active)
11,CN=c1scc(C)n1/N=C/c1cc(Br)c(O)c(Br)c1,69.6 µM (active)
12,COc1ccc(CN2CCN(CCCCOc3ccc(Cl)cc3)CC2)c(OC)c1OC,inactive
13,Oc1ccc(NCc2ccc(OCc3ccccc3)cc2)cc1,inactive
14,COc1ccc2c(c1)-c1nc(N)sc1CC2,42.2 µM (active)
15,COc1cc(/C=C2\SC(=Nc3ccccc3OC)NC2=O)ccc1O,25 µM (active)
16,Cc1ccccc1SCC(=O)OCC(=O)Nc1ccc(N(C)C)cc1,81.6 µM (active)
17,O=[N+]([O-])c1cnc(Sc2ccncn2)c([N+](=O)[O-])c1,inactive
18,O=[N+]([O-])c1cccc(CN2CCN(c3cccc4[nH]ccc34)CC2)c1,46.7 µM (active)
19,COc1cccc(CNCc2ccccc2Br)c1OC,inactive
20,COc1cc(/C=N/NC(=O)c2c(-c3ccccc3)noc2C)ccc1O,50.7 µM (active)
21,O=C(c1cc(C2CC2)nn1-c1ccccc1)N1CCN(c2ccc(O)cc2)CC1,42.2 µM (active)
22,Cc1ccc(CNc2ccc(N3CCOCC3)cc2)s1,11.7 µM (active)
23,CCC1=NN2C(=N)/C(=C\c3ccc(SCc4ccco4)o3)C(=O)N=C2S1,inactive
24,Cc1ccc(CN2CCN(Cc3ccco3)CC2)cc1,inactive
25,CN(c1ccccc1)c1ccc(/C=N/N2CCOCC2)cc1,36.8 µM (active)
26,O=C(CSc1nnc(C2CC2)n1C1CC1)N1CCN(c2ccc(O)cc2)CC1,45.6 µM (active)
27,COc1cc(C(=S)NC2CCCCC2)ccc1O,36.7 µM (active)
28,Cc1ccc2c(c1)[nH]c1c(N3CCN(Cc4ccccc4)CC3)ncnc12,45.1 µM (active)

row,Compound,IC50
1,COc1cccc(Nc2ccc(N3CCCCC3)cc2)c1OC,8.89 µM (active)
2,CC(C(=O)Nc1ccc(F)c(F)c1)N1CCN(C)CC1 (stereo not given),inactive
3,CC1=NN(c2ccccc2)C(=O)/C1=C/C=C/C=C/N(C)C,68.9 µM (active)
4,Cc1cc(Br)cc(C=Nc2ccc(N3CCOCC3)cc2)c1O,14.7 µM (active)
5,O=C(c1ccco1)N1CCN(Cc2cccc([N+](=O)[O-])c2)CC1,inactive
6,Nc1ccc(N=Nc2ccc(O)cc2)c(N)n1,10.2 µM (active)
7,CN=C1S/C(=C\c2ccc(O)c(Br)c2)C(=O)N1C,45.8 µM (active)
8,CC1(C)CC[C@]2(C(=O)n3ccnc3)CC[C@]3(C)[C@H](C(=O)C=C4[C@@]5(C)C=C(C#N)C(=O)C(C)(C)[C@@H]5CC[C@]43C)[C@@H]2C1,inactive
9,O=C(COC(=O)COc1ccc(Nc2ccccc2)cc1)NCc1ccco1,79.9 µM (active)
10,CC1OC(CC(=O)O)CC2=C1C(=O)c1c(O)cccc1C2=O (stereo not given),inactive
11,O=C(COc1ccccc1)NCC(=O)N/N=C/c1ccc(O)cc1O,66.1 µM (active)
12,O=C(Cn1sc2ccccc2c1=O)Nc1ccccc1,inactive
13,CC1=NN(c2ccc(Cl)c(C(=O)O)c2)C(=O)/C1=C/c1ccc(-c2ccccc2[N+](=O)[O-])o1,inactive
14,O=C1C=CC(=O)N1c1ccccc1N1C(=O)C=CC1=O,inactive
15,CCOc1ccccc1NC(=O)C(NCC1(N2CCCCC2)CCCCC1)c1ccccc1 (stereo not given),inactive
16,C/C(=N\Nc1nc2ccccc2[nH]1)c1cccs1,28.4 µM (active)
17,O=C1CCCC2=C1Sc1ccc(Cl)cc1N2,65.6 µM (active)
18,O=C(CNCc1cccs1)Nc1ccc(N2CCCCCC2)cc1,inactive
19,Cc1ccc(S(=O)(=O)N2CCCCC2)cc1NC(=O)CNCc1ccco1,inactive
20,Cc1cc(-c2n[nH]c(=S)n2/N=C/c2cccs2)n[nH]1,78.7 µM (active)
21,Oc1ccc(N2CCN(C(=S)NCCc3ccccc3)CC2)cc1,32.2 µM (active)
22,COc1ccc(OC)c(CN2CCSCC2)c1,inactive
23,O=c1c2cc(F)ccc2sn1-c1ccccc1Cl,inactive
24,Cc1cc(-c2ccccc2)nc(N/N=C/c2ccc(O)cc2O)n1,61.3 µM (active)
25,O=C(CNC(=O)c1cccs1)N/N=C/c1ccc(O)cc1O,60.5 µM (active)
26,c1ccc(Nc2cc(Nc3ccccc3)[nH]n2)cc1,57.9 µM (active)
27,COc1cc(CN(C)CCc2ccccn2)cc(OC)c1OC,inactive
